Screens deposited in PubChem by National Center for Advancing Translational Sciences (NCATS).
Shown are actives, neighbours in structure and some others; about 9.2% of the full set was active somewhere.
Rab9 prom act: activators of Rab9 promoter. Huh7 Rab9 promoter-luciferase reporter, luminescence, 24 h. actives 2.8% (n = 320,000). Potency, µM (series often up to 9.22 µM), inactives show at the highest dose activation, negative = inhibition, actives largely listed as activators; further: % of control where 0% means no effect; nearly all actives have a fitted effect of over 60% in size
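Luminescence from Amplite-detected luciferase (10 minutes, ambient) reports Rab9 promoter activation. Before that, stable Rab9-luciferase Huh7 cells (1500/well, reduced-serum OP-MEM I plus 10% FBS) were exposed to compound for 24 hours at 37C.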
FLuc counter: firefly luciferase modulation, counter-screen for miR-21 project. Potency, µM (series often up to 57.5 µM), inactives show at the top dose activity change, negative = inhibition, most hits filed as inhibitors. P08659. purified FLuc, Km substrates, luminescence inhibition. actives 6.9% (n = 360,000);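 further: plate controls were vehicle for no effect and reference inhibitor for full effect; nearly all actives have a fitted effect of over 55% in size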
Target sequence (P08659 whole entry, looked up): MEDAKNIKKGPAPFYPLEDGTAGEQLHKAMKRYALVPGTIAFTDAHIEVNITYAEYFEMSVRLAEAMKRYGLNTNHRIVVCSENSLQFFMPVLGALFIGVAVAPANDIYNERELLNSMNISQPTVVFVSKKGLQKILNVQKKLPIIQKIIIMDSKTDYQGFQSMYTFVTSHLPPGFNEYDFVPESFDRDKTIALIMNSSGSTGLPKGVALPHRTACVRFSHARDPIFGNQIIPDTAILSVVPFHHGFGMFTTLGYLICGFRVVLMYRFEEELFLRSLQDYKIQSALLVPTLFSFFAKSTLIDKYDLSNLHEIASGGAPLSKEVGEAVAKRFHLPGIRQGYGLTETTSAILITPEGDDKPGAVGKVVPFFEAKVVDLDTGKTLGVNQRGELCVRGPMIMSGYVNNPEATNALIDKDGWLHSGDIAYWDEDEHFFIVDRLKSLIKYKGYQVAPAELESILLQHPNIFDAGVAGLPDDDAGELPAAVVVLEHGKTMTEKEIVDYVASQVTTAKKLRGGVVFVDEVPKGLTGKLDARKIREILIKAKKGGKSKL
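Purified P. pyralis luciferase (10nM final) with 10uM D-luciferin and 10uM ATP (Km levels) in 50mM Tris acetate pH 7.5, 10mM Mg acetate, 0.01% Tween-20, 0.05% BSA; qHTS 6-point titration, ~60 µM downward; luminescence read.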
ELG1 repair inh: ELG1-dependent DNA repair inhibition; HEK293T ELG1-luciferase reporter, luminescence, 16 h; DNA damage induced by 5-fluorouridine; Potency, µM (top dose mostly 46.1 µM), for inactives: at the highest dose activity change, negative = inhibition, most hits filed as inhibitors; actives 2.3% (n = 330,000); further: on the % scale 0 is the no-effect control and ±100 the full control effect; nearly all actives have a fitted effect of over 55% in size
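5-Fluorouridine DNA damage + compound/DMSO, 2,000 cells/well, 16 h, 37 °C/5% CO2. ONE-Glo, 30 min RT, luminescence. Readout = decrease in reporter signal.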
NPC1 promoter act: activators of NPC1 promoter; Huh7 NPC1 promoter luciferase reporter, 24 h; Potency, µM (series often up to 9.22 µM), without a hit: at the top dose activation, usual class: activators; actives 2.4% (n = 320,000); AID 485313; further: % of control where 0% means no effect; nearly all actives have a fitted effect of over 60% in size
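Huh7 reporter cells (NPC1 promoter driving luciferase) are dosed with compound for 24 h at 37 °C, 5% CO2; luciferase detection reagent is then added and luminescence measured after 10 min at ambient temperature.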
SMN2 splice enh: enhancers of SMN2 splice variant expression; Potency, µM (series often up to 46.1 µM), for inactives: top-dose activity change, positive = activation, most hits filed as activators; actives 2.8% (n = 210,000); HEK293 SMN2-luciferase splicing reporter, luminescence, 30-36 h; further: % of control where 0% means no effect; nearly all actives have a fitted effect of over 55% in size
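HEK293 cells carry an SMN2 minigene-luciferase reporter in which exon 7 inclusion puts luciferase in frame. Cells were seeded at 2000 cells/well, attached for 10-12 hours, then exposed to compounds for 30-36 hours at 37C before ONE-Glo luminescence.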
ELG1 genotox: genotoxicity induction in ELG1-luciferase HEK293T cells. HEK293T ELG1-luciferase reporter, luminescence, 16 h. Potency, µM (titrated, usually from 46 µM), without a hit: at the highest dose activity change, positive = activation, actives largely listed as activators. actives 1.3% (n = 330,000); further: % of control where 0% means no effect; nearly all actives have a fitted effect of over 60% in size
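ELG1-luciferase HEK293T cells, 2,000/well; compound pinned in; 16 hr, 37 °C, 5% CO2; ONE-Glo, 30 min RT; luminescence on CCD imager.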
Starred values were filed as active, the others as inactive. The call rests on the fitted dose curve; in most records, active means well fitted curve in the direction sought with a large enough effect; inconclusive means small, poorly fitted or top-dose-only effect, or another doubt; inactive means no such curve, though single readings can be large; an effect the other way counts as inactive or inconclusive. Potency means the concentration at half of the fitted maximal effect.

Results for N#C/C(=C\c1ccc(-c2nc3ccccc3s2)o1)C(N)=O ?
Rab9 prom act: inconclusive; FLuc counter: 2.7µM*; ELG1 repair inh: inconclusive; NPC1 promoter act: 3.2µM*; ELG1 genotox: 18%

What do the screens show for `O=C(Nc1ccc2c(c1)OCO2)c1cccs1`?
FLuc counter: 13µM*; SMN2 splice enh: inconclusive

How did O=C(Nc1ccc(Br)cn1)c1cccc(-c2cc3ccccc3oc2=O)c1 do in these assays?
Rab9 prom act: 4µM*; FLuc counter: 12µM*; ELG1 repair inh: inconclusive; NPC1 promoter act: 1.8µM*; SMN2 splice enh: 11µM*; ELG1 genotox: inconclusive

Results for CC(C)(C)C(=O)Cn1c(=O)n(CCCCCC(=O)NCc2ccc3c(c2)OCO3)c(=O)c2sccc21 ?
FLuc counter: -16%; SMN2 splice enh: -14%

What do the screens show for `CCC(=O)N1CCc2cc(Br)cc(S(=O)(=O)CCC(=O)N3CCN(c4ccccc4F)CC3)c21`?
FLuc counter: -11%; SMN2 splice enh: -4%

How did CCCCCCCCCCCCCCCC[n+]1cccc2ccccc21 do in these assays?
Rab9 prom act: -51%; FLuc counter: -4%; ELG1 repair inh: 13µM*; NPC1 promoter act: -40%; SMN2 splice enh: -59%; ELG1 genotox: -3%

How did Cc1ccccc1OCc1nc2c3c(ncn2n1)-c1ccccc1CC31CCCC1 do in these assays?
Rab9 prom act: 0%; FLuc counter: 0%; ELG1 repair inh: -10%; NPC1 promoter act: -6%; SMN2 splice enh: -32%; ELG1 genotox: 2%

How did CCOCCCNC(=O)NC(C)c1c(-n2cccc2)sc2c1CCN(CC)C2 (stereo not given) do in these assays?
FLuc counter: -4%

Results for O=C(Nc1ccc2ccccc2c1)c1cccc([N+](=O)[O-])c1 ?
Rab9 prom act: inconclusive; FLuc counter: 12µM*; ELG1 repair inh: inconclusive; NPC1 promoter act: inconclusive; ELG1 genotox: inconclusive

How did CC(=O)NNC(=O)c1sc(=S)n2c1[nH]c(=O)c1sccc12 do in these assays?
Rab9 prom act: -4%; FLuc counter: 19µM*; ELG1 repair inh: inconclusive; NPC1 promoter act: -4%; SMN2 splice enh: 4%; ELG1 genotox: -1%

Results for Cc1cc(OCCn2cc(C(=O)c3cccs3)c3ccccc32)ccc1Cl ?
FLuc counter: 1%; SMN2 splice enh: 20%

How did O=C(CSc1cn(CCNC(=O)c2c(F)cccc2F)c2ccccc12)Nc1ccc(F)cc1 do in these assays?
FLuc counter: 0%; SMN2 splice enh: inconclusive

How did S=C(Nc1ccc(Br)cc1)N1CCCC1 do in these assays?
Rab9 prom act: 3%; FLuc counter: 15µM*; ELG1 repair inh: inconclusive; NPC1 promoter act: 16%; SMN2 splice enh: 8.9µM*; ELG1 genotox: 12%

How did c1ccc(CSc2ncnc3c2cnn3-c2ccccc2)cc1 do in these assays?
Rab9 prom act: inconclusive; FLuc counter: 12µM*; ELG1 repair inh: inconclusive; NPC1 promoter act: inconclusive; SMN2 splice enh: 22µM*; ELG1 genotox: inconclusive

What do the screens show for `O=C(Cc1ccccc1)n1nc(-c2ccco2)nc1SCc1ccccc1`?
Rab9 prom act: 15%; FLuc counter: 17µM*; ELG1 repair inh: inconclusive; NPC1 promoter act: 24%; SMN2 splice enh: 11%; ELG1 genotox: inconclusive

What do the screens show for `Cn1c(O)c(N=Nc2ccccc2)c2ccccc21`?
Rab9 prom act: -2%; FLuc counter: 27µM*; ELG1 repair inh: 1%; NPC1 promoter act: -1%; ELG1 genotox: 3%

How did CCOC(=O)N1CCN(C(=O)CSc2nnc(-c3ccc(C)c(C)c3)o2)CC1 do in these assays?
Rab9 prom act: 5%; FLuc counter: inconclusive; ELG1 repair inh: inconclusive; NPC1 promoter act: 0%; SMN2 splice enh: -7%; ELG1 genotox: 1%

Results for NC(=O)/C(=C/c1ccc2c(c1)OCO2)NC(=O)c1ccco1 ?
Rab9 prom act: -6%; FLuc counter: 5%; ELG1 repair inh: -1%; NPC1 promoter act: 0%; SMN2 splice enh: -7%; ELG1 genotox: 1%

Results for Cc1nc(C)c(-c2csc(Nc3ccccn3)n2)s1 ?
Rab9 prom act: 0.5µM*; FLuc counter: 2.4µM*; ELG1 repair inh: inconclusive; NPC1 promoter act: 0.56µM*; ELG1 genotox: inconclusive

How did CN(C)S(=O)(=O)c1ccc(C(=O)NCCSc2c(-c3ccc(Br)cc3)[nH]c3ccccc23)cc1 do in these assays?
FLuc counter: 1%; SMN2 splice enh: -10%

Results for Cc1ccnc(NC(=O)CNC(=O)c2ccco2)c1 ?
Rab9 prom act: 2%; FLuc counter: -4%; ELG1 repair inh: inconclusive; NPC1 promoter act: 2%; ELG1 genotox: 9%

Results for CCOC(=O)c1cc2cc3ccccc3cc2[nH]1 ?
Rab9 prom act: 2.5µM*; FLuc counter: inconclusive; ELG1 repair inh: inconclusive; NPC1 promoter act: 2.2µM*; SMN2 splice enh: 3.2µM*; ELG1 genotox: inconclusive

What do the screens show for `CCOc1ccc(N2CC(NS(=O)(=O)c3cccnc3)CC2=O)cc1` (stereo not given)?
Rab9 prom act: 2%; FLuc counter: -1%; ELG1 repair inh: 11%; NPC1 promoter act: -1%; ELG1 genotox: -1%

How did NNc1nc2sc3c(c2c(=O)n1-c1ccccc1)CCCC3 do in these assays?
Rab9 prom act: 1%; FLuc counter: 12µM*; ELG1 repair inh: -25%; NPC1 promoter act: -6%; ELG1 genotox: 5%

How did CCOc1ccc(NC(=O)Cn2nc(Cc3cccnc3)c3ccccc3c2=O)cc1 do in these assays?
FLuc counter: -3%; SMN2 splice enh: 28%

How did Cc1cccc(-c2cnn(-c3ccccc3)c2N)c1 do in these assays?
Rab9 prom act: 3.5µM*; FLuc counter: 6.7µM*; ELG1 repair inh: inconclusive; NPC1 promoter act: inconclusive; ELG1 genotox: inconclusive

Results for CCCOC1CCCN(C(=O)c2cc(COc3c(F)cccc3F)on2)C1 (stereo not given) ?
Rab9 prom act: 2.2µM*; FLuc counter: 12µM*; ELG1 repair inh: inconclusive; NPC1 promoter act: 2.8µM*; ELG1 genotox: inconclusive

Results for COC(=O)/C=c1/sc2nc3ccccc3n2c1=O ?
Rab9 prom act: 1%; FLuc counter: inconclusive; ELG1 repair inh: 0%; NPC1 promoter act: -4%; SMN2 splice enh: inconclusive; ELG1 genotox: -2%
